Structures are written as SMILES. The whole screen tested about 290,000 compounds, of which about 27,000 (9.3%) were called active. The sample holds actives, similar compounds and a random draw of the others, so the mix is not that of the screen. No stated cut-off is given here; in the data, active means inhibition mostly above about 28% (no sharp cut-off); inactive means mostly below about 43%.

A short description of this test: A qHTS for Small Molecule Inhibitors of Shiga Toxin. Further: 0% is about no effect. The following applies: Vero cells, Shiga toxin protein synthesis inhibition reporter; at 38.7 µM, active compounds read high. For orientation: qHTS replaces the single test concentration by a dilution series.
With `O=C(/C=C/c1ccc(Cl)cc1)Nc1ccc(S(=O)(=O)Nc2ncccn2)cc1`, the inhibition – broadly, the relative decrease from the control value, in per cent – is 17% (inactive).
Then `COc1ccc(CNC(=O)CCN2C(=O)c3ccccc3C2=O)cc1`, with 4.69% (inactive).
Then `O=[N+]([O-])c1ccccc1N/N=C1\CCc2ccccc21`, with 50.9% (active); and `Brc1ccc(Nc2c3c(nc4ncnn24)CCC3)cc1`, with -2.6% (inactive).
To `CN(CC(=O)Nc1ccc(N2CCOCC2)cc1)CC(=O)Nc1ccccc1[N+](=O)[O-]` belongs -10.3% (inactive).
With `COC(=O)CNC(=O)c1ccccc1F`, the inhibition is -15.6% (inactive).
To `Cc1ccc(Nc2ncnc3c2cnn3C)c(C)c1` belongs 2.4% (inactive); to `O=C(c1cc(-c2ccc(Cl)cc2)on1)N1CCN(c2ccccc2)CC1`, 67.5% (active); to `COc1ccc(CC(=O)NC2CCSc3ccccc32)cc1OC` (configuration not stated), -2.96% (inactive).
To `Cc1n[nH]c(=O)c2c1nnn2Cc1ccc(F)cc1` belongs 14.5% (inactive); to `CCc1ccc(C(=O)NC(=S)Nc2ccccc2N2CCOCC2)cc1`, -5.58% (inactive).
Turning to `O=C(Nc1ccccc1N1CCOCC1)c1ccc(OCc2cscn2)cc1`, the inhibition was 3.77% (inactive).
Then `CCN(CC)C(=O)COc1coc(CN2CCN(Cc3ccccc3)CC2)cc1=O`, with -10.1% (inactive); and `O=C(Cn1cc(C(=O)c2cccs2)c2ccccc21)NCc1cccs1`, with 16.3% (active); and `N#Cc1c(NC(=O)C2CC(Cl)=CCC2C(=O)O)sc2c1CCCCC2` (configuration not stated), with 18.3% (inactive).
`Nc1ncc(CN2CCCC(C(=O)Nc3ccc(-c4ccco4)cc3)C2)cn1` (configuration not stated): the inhibition was 1.36% (inactive).
Then `CCNc1nc(-c2cc3ccccc3o2)cs1`, with 83.5% (active); and `O=C(O)C1=NN(c2c(F)c(F)cc(F)c2F)C(=O)CC1`, with -10.3% (inactive); and `COc1ccc(OC)c(CCNC(=O)c2nn(C)c3c2CS(=O)(=O)c2ccccc2-3)c1`, with -4.81% (inactive).
With `OC(c1ccc(Cl)cc1)C(CN1CCOCC1)c1ccccc1` (configuration not stated), the inhibition was 2.21% (inactive).
Then `CCCCCC(=O)Nc1ccc(-c2cn3cccnc3n2)cc1`, with 64.5% (inactive).
To `COCCNC(=O)c1snc2ccc(Cl)cc12` belongs 51.4% (active); to `CC(C)C(C)NC(=O)COc1nc2ccccc2nc1N(C)C1CCCCC1` (configuration not stated), -16.3% (inactive); to `COc1cc(NC(=O)CCNC(=O)Cn2ccc3ccccc3c2=O)cc(OC)c1OC`, 11.7% (inactive).
To `CCCCNC(=O)Nc1c(C)cc(SC#N)cc1C` belongs 12.6% (inactive).
For the compound `CC(C)CNC(=S)NNC(=O)c1nn(C)cc1Cl`, the inhibition was 4.35% (inactive).
Then `CC(C)(C)Nc1c(N)c(=O)oc2ccccc12`, with 10.6% (inactive); and `Cc1ccc(CNC(=O)C(=O)c2cn(CC(=O)N3CCCC3)c3ccccc23)cc1`, with 35.1% (active).
Then `CC(=O)Oc1ccc(N(C(C)=O)S(=O)(=O)c2ccc3ccccc3c2)cc1Br`, with 33.2% (inactive); and `CCCOc1ccc(CNC(=O)C2CCN(c3nn4c(=O)cc(C)nc4s3)CC2)cc1`, with -3.64% (inactive).
Take `COCn1c(COc2ccccc2)nc2ccccc21`: the inhibition was 13.8% (active).
To `COc1ccc(C2CC(c3cccs3)=NN2C(=O)COC(=O)c2cc3ccccc3cc2O)cc1OC` (configuration not stated) belongs -13.7% (inactive); to `CS(=O)(=O)N1CCCC(C(=O)Nc2ccccc2C(F)(F)F)C1` (configuration not stated), -10% (inactive).
As for `COc1ccc2c(c1OC)C(=O)N(c1ccc(O)cc1)C2`, the inhibition is 29.7% (inactive).
Then `O=C(NCN1CCN(CCO)CC1)c1cnccn1`, with 13% (inactive); and `COc1ccc2c(c1)cc1n2CCN=C1NN`, with 170% (active); and `CCN(CC)CCN1C(=O)C(=O)/C(=C(/O)c2ccc(OC)c(OC)c2)C1c1ccccn1` (configuration not stated), with 59.8% (inactive).
Then `CN(C)CCN(C(=O)C1=COCCO1)c1nc2ccc(Cl)cc2s1`, with 128% (active); and `Cc1nc(N2CCOCC2)nc2c1CCCC2`, with 35.4% (inactive); and `CCc1cc(C(c2ccccc2OC)N2CCOCC2)c(NC(=O)c2ccccc2)s1` (configuration not stated), with 33.3% (inactive).
On to `O=C(CSc1ccc(-c2ccc(Br)cc2)nn1)NCC1CCCO1` (configuration not stated), for which the inhibition was 2.72% (inactive).
As to `Cc1cccc(OCC(O)CN2CCN(S(=O)(=O)c3ccc(C)cc3C)CC2)c1` (configuration not stated), the inhibition was -2.77% (inactive).
Then `NC(=O)COC(=O)c1ccc2c(c1)C(=O)N(Cc1ccco1)C2=O`, with -6.38% (inactive); and `CN(C)CCn1c(=S)[nH]c2ccc(Cl)cc2c1=O`, with -8.18% (inactive).
Turning to `CN(C)/C=C/C(=O)c1ccccc1F`, the inhibition was 30.4% (inactive).
`Cc1c(NC(=O)CCCOc2ccccc2)cccc1[N+](=O)[O-]`: the inhibition is 10.4% (inactive).
To `O=C(Nc1ccc(Cl)cc1)c1ccsn1` belongs 71.9% (active); to `O=S(O)S(=O)(=O)O`, 6.15% (inactive); to `COC(=O)c1ccc(CNC(=O)c2ccc3oc(C(C)C)nc3c2)cc1`, 71.8% (active).
To `Cc1ccc(-n2c(Cc3cccs3)nnc2SCC(=O)OC(C)C)cc1` belongs 8.05% (inactive).
Then `CC(Cc1cccs1)N(Cc1ccc(Cl)cc1)C(=O)c1ccncc1` (configuration not stated), with -3.64% (inactive); and `CCCCN(C)CCNC(=O)C1CCCN(S(=O)(=O)c2cccc3nsnc23)C1` (configuration not stated), with -5.4% (inactive).
For the compound `Nc1nc(Nc2ccccc2)nc(NCCO)c1[N+](=O)[O-]`, the inhibition was 16.8% (inactive).
Then `CCC(C)N(C)C1CCN(C(=S)Nc2ccc(OC)cc2)CC1` (configuration not stated), with -9.08% (inactive).
For `COc1ccc(C2CC(c3cccs3)=NN2c2ccccc2)cc1` (configuration not stated), the inhibition was 83% (active).
To `COc1cccc(-n2c(N)cc(=O)nc2SCC(=O)Nc2cc(C)on2)c1` belongs 13.4% (inactive); to `O=C(c1ccco1)N1CCN(C(=O)c2cc(-c3ccccc3F)no2)CC1`, 66.3% (active); to `COc1ccc(C(C(=O)NC2CCCC2)N(CCCO)C(=O)Cn2nnc(-c3ccc(C)o3)n2)cc1` (configuration not stated), -6.08% (inactive).
Then `Cc1ccc(/C([O-])=C(/C(=S)NCc2ccco2)[n+]2ccccc2)cc1[N+](=O)[O-]`, with -8.48% (inactive); and `Cc1ccc(-c2csc(-c3cc(C)on3)n2)cc1`, with 43% (active); and `COc1ccc(-c2oc3ncnc(NCCCO)c3c2-c2ccc(OC)cc2)cc1`, with -19.7% (inactive).
Then `COc1ccccc1CC(=O)Nc1ccc(F)cc1F`, with 1.11% (inactive).

The values above are taken from PubChem BioAssay AID2315 (National Center for Advancing Translational Sciences (NCATS), 2010).
